Assay [1] in a line: NCI Yeast Anticancer Drug Screen. Data for the rad50 strain (AID 155).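 Also: 0% = growth of vehicle-only cultures of the same strain.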 The conditions noted are these: S. cerevisiae rad50 strain growth inhibition, active compounds read high. In a few lines:
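Growth of the mutant yeast was measured after compound exposure and referenced to vehicle-treated cultures.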

A short description of assay [2]: NCI Yeast Anticancer Drug Screen. Data for the mec2-1 strain (AID 157). The conditions noted are these: S. cerevisiae mec2-1 strain, active compounds read high. In short, it runs like this: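 Each compound was tested on mec2-1 yeast, a strain altered in DNA damage repair or cell cycle control. Growth inhibition is reported relative to vehicle.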
The nature of assay [3]: NCI Yeast Anticancer Drug Screen. Data for the sgs1 mgt1 strain (AID 161).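 Also: 0% = growth of cultures given vehicle only.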 Conditions: S. cerevisiae sgs1 mgt1 strain, active compounds read high. In short, it runs like this: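 Test agents were incubated with a DNA-repair-mutant yeast strain. Growth was then read and compared against vehicle-treated controls.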
Assay [4] in a line: NCI Yeast Anticancer Drug Screen. Data for the cln2 rad14 strain (AID 165).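 Also: 0% = growth equal to vehicle treated cultures.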 The conditions noted are these: S. cerevisiae cln2 rad14 strain, active compounds read high. In short, it runs like this: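 Test compounds were added to cln2 rad14 yeast cultures; inhibition of growth was then determined by comparison with vehicle treatment.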
The nature of assay [5]: NCI Yeast Anticancer Drug Screen. Data for the bub3 strain (AID 167). Conditions: S. cerevisiae bub3 mutant strain, active compounds read high. In short, it runs like this:
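Whole-cell yeast assay. The mutant strain was incubated with compounds, and growth inhibition was determined by comparison with vehicle-treated cells.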

Assay [6] in a line: NCI Yeast Anticancer Drug Screen. Data for the mlh1 rad18 strain (AID 175). Conditions: S. cerevisiae mlh1 rad18 strain growth inhibition, active compounds read high. In short, it runs like this: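 Inhibition values reflect reduced growth of mutant yeast versus vehicle-treated controls following compound exposure; the mutations affect DNA damage repair.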
Setting [7] is: at 5.0 µM (retest, dose inferred, filed as 0.5).
Where [8] appears, read: at 50.0 µM (retest, dose inferred, filed as 5.0).

This is part of a sample that, as a whole, favours compounds with a hit. Of some 79,000 tested, about 15% had one in any assay. Values without a mark were called inactive. Calls of active or inactive are those of the source. Rule as the data show it: active = growth inhibition above about 70%; inactive = the rest.

On to `CCCCCCNC(=O)CI`, for which the growth inhibition in assay [1] (setting [7]) was -3%; in assay [1] (setting [8]) it was 88% (active); in assay [1] (at 50.0 µM), 42.7%; in assay [2] (setting [7]) it was -2%; in assay [2] (setting [8]), 91% (active); in assay [2] (at 50.0 µM), 75.2% (active). Also, the growth inhibition is -5% in assay [3] (setting [7]); 87% (active) in assay [3] (setting [8]); 16.7% in assay [3] (at 50.0 µM); -1% in assay [4] (setting [7]); 46% in assay [4] (setting [8]); -17.4% in assay [4] (at 50.0 µM). Moreover, the growth inhibition in assay [5] (setting [7]) is 5%; in assay [5] (setting [8]), 84% (active); in assay [5] (at 50.0 µM) it was 59.2%; in assay [6] (setting [7]) it was -3%; in assay [6] (setting [8]), 93% (active); in assay [6] (at 50.0 µM), 50.4%.
As for `c1ccc(P(CC[As](c2ccccc2)c2ccccc2)CC[As](c2ccccc2)c2ccccc2)cc1`, the growth inhibition in assay [1] (setting [7]) was 95% (active); in assay [1] (setting [8]) it was 95% (active); in assay [1] (at 50.0 µM), 89% (active); in assay [2] (setting [7]), 81% (active); in assay [2] (setting [8]) it was 81% (active); in assay [2] (at 50.0 µM), 90.8% (active). Besides, the growth inhibition in assay [3] (setting [7]) is 47%; in assay [3] (setting [8]), 47%; in assay [3] (at 50.0 µM) it was 88.5% (active); in assay [4] (setting [7]) it was 76% (active); in assay [4] (setting [8]) it was 76% (active); in assay [4] (at 50.0 µM), 89.3% (active). For the same molecule, the growth inhibition in assay [5] (setting [7]) was 84% (active); in assay [5] (setting [8]), 84% (active); in assay [5] (at 50.0 µM) it was 90.8% (active); in assay [6] (setting [7]) it was 80% (active); in assay [6] (setting [8]) it was 80% (active); in assay [6] (at 50.0 µM) it was 88.6% (active).
Regarding `Nc1ccc(Cl)cc1C(=O)c1ccccc1Cl`, the growth inhibition in assay [1] (setting [7]) is -3%; in assay [1] (setting [8]) it was 99% (active); in assay [1] (at 50.0 µM), 97.4% (active); in assay [2] (setting [7]), -3%; in assay [2] (setting [8]), 99% (active); in assay [2] (at 50.0 µM), 97.2% (active). For the same molecule, the growth inhibition in assay [3] (setting [7]) is -2%; in assay [3] (setting [8]), 99% (active); in assay [3] (at 50.0 µM) it was 97.5% (active); in assay [4] (setting [7]), -9%; in assay [4] (setting [8]) it was 98% (active); in assay [4] (at 50.0 µM), 80.8% (active). Further, the growth inhibition in assay [5] (setting [7]) was -12%; in assay [5] (setting [8]), 99% (active); in assay [5] (at 50.0 µM), 87.5% (active); in assay [6] (setting [7]) it was -1%; in assay [6] (setting [8]), 99% (active); in assay [6] (at 50.0 µM) it was 96.8% (active).
For `CCOC(=O)C1CC12c1ccccc1-c1ccccc12` (configuration not stated), the growth inhibition in assay [1] (setting [7]) was 2%; in assay [1] (setting [8]) it was 23%; in assay [1] (at 50.0 µM), 73.5% (active); in assay [2] (setting [7]), -6%; in assay [2] (setting [8]) it was 29%; in assay [2] (at 50.0 µM) it was 52.9%. Further, the growth inhibition is -23% in assay [3] (setting [7]); 48% in assay [3] (setting [8]); 67.2% in assay [3] (at 50.0 µM); -6% in assay [4] (setting [7]); -5% in assay [4] (setting [8]); 19.8% in assay [4] (at 50.0 µM). Besides, the growth inhibition in assay [5] (setting [7]) was 1%; in assay [5] (setting [8]), 4%; in assay [5] (at 50.0 µM) it was 14.9%; in assay [6] (setting [7]) it was -1%; in assay [6] (setting [8]) it was 41%; in assay [6] (at 50.0 µM), 69.5%.
On to `COc1cc(C[C@H]2c3cc(OC)c(OC)c(O)c3CCN2C)c(Oc2cc3c(cc2OC)-c2c(OC)c(OC)c(OC)c4c2C(C3)N(C)CC4)cc1OC` (some centres not stated) (tested in a mixture with another compound), for which the growth inhibition was -2% in assay [1] (setting [7]); 40% in assay [1] (setting [8]); 64.7% in assay [1] (at 50.0 µM); -1% in assay [2] (setting [7]); 52% in assay [2] (setting [8]); 33.5% in assay [2] (at 50.0 µM). Moreover, the growth inhibition is -6% in assay [3] (setting [7]); 36% in assay [3] (setting [8]); 47.8% in assay [3] (at 50.0 µM); -7% in assay [4] (setting [7]); 44% in assay [4] (setting [8]); 44.8% in assay [4] (at 50.0 µM). For the same molecule, the growth inhibition was 3% in assay [5] (setting [7]); 39% in assay [5] (setting [8]); 61.5% in assay [5] (at 50.0 µM); -5% in assay [6] (setting [7]); 96% (active) in assay [6] (setting [8]); 80% (active) in assay [6] (at 50.0 µM).
`CSc1ccc(NC(=O)C2c3[nH]c4ccccc4c3C3CCC(C(C)(C)C)CC3C2C(=O)O)cc1` (configuration not stated): the growth inhibition in assay [1] (setting [7]) was 0%; in assay [1] (setting [8]), -4%; in assay [1] (at 50.0 µM) it was 16.8%; in assay [2] (setting [7]), -16%; in assay [2] (setting [8]), 10%; in assay [2] (at 50.0 µM), 1.95%. Besides, the growth inhibition in assay [3] (setting [7]) is -4%; in assay [3] (setting [8]) it was 1%; in assay [3] (at 50.0 µM), 30.8%; in assay [4] (setting [7]), -19%; in assay [4] (setting [8]) it was 8%; in assay [4] (at 50.0 µM), 56.4%. The growth inhibition was -8% in assay [5] (setting [7]); 5% in assay [5] (setting [8]); 77.1% (active) in assay [5] (at 50.0 µM); 11% in assay [6] (setting [7]); 26% in assay [6] (setting [8]); 46% in assay [6] (at 50.0 µM).
On to `[Au+].c1c[n-]cn1.c1ccc([PH+](c2ccccc2)c2ccccc2)cc1`, for which the growth inhibition in assay [1] (setting [7]) is 99% (active); in assay [1] (setting [8]) it was 98% (active); in assay [1] (at 50.0 µM) it was 97.9% (active); in assay [2] (setting [7]) it was 99% (active); in assay [2] (setting [8]) it was 98% (active); in assay [2] (at 50.0 µM), 98% (active). Further, the growth inhibition in assay [3] (setting [7]) was 99% (active); in assay [3] (setting [8]), 98% (active); in assay [3] (at 50.0 µM) it was 96.2% (active); in assay [4] (setting [7]), 98% (active); in assay [4] (setting [8]), 97% (active); in assay [4] (at 50.0 µM), 93.6% (active). Besides, the growth inhibition in assay [5] (setting [7]) was 98% (active); in assay [5] (setting [8]), 98% (active); in assay [5] (at 50.0 µM), 97.2% (active); in assay [6] (setting [7]) it was 99% (active); in assay [6] (setting [8]), 98% (active); in assay [6] (at 50.0 µM), 97.7% (active).
In the case of `COc1ccc(CC2C(=O)NC(C)C(=O)N(C)C3C(=O)N(C)C(Cc4ccc(O)c(c4)Oc4ccc(cc4)C3O)C(=O)NC(C)C(=O)NC(C)C(=O)N2C)cc1` (configuration not stated), the growth inhibition in assay [1] (setting [7]) was -8%; in assay [1] (setting [8]), 80% (active); in assay [1] (at 50.0 µM), 75.9% (active); in assay [2] (setting [7]), 29%; in assay [2] (setting [8]) it was 69%; in assay [2] (at 50.0 µM) it was 47.5%. Moreover, the growth inhibition in assay [3] (setting [7]) was 12%; in assay [3] (setting [8]), 63%; in assay [3] (at 50.0 µM), 54.3%; in assay [4] (setting [7]), 27%; in assay [4] (setting [8]), 88% (active); in assay [4] (at 50.0 µM) it was 84.5% (active). The growth inhibition was 19% in assay [5] (setting [7]); 81% (active) in assay [5] (setting [8]); 65.4% in assay [5] (at 50.0 µM); 10% in assay [6] (setting [7]); 87% (active) in assay [6] (setting [8]); 63% in assay [6] (at 50.0 µM).
In the case of `CC(=O)OC1CCC2(C)C(CCC3C4=CCC(C5=CC(=O)OC5)C4(C)CCC32)C1` (configuration not stated), the growth inhibition in assay [1] (setting [7]) was 3%; in assay [1] (setting [8]) it was -33%; in assay [1] (at 50.0 µM) it was 82.8% (active); in assay [2] (setting [7]), -1%; in assay [2] (setting [8]), 14%; in assay [2] (at 50.0 µM), 81.8% (active). In addition, the growth inhibition in assay [3] (setting [7]) is 5%; in assay [3] (setting [8]), 55%; in assay [3] (at 50.0 µM), 91.3% (active); in assay [4] (setting [7]) it was 12%; in assay [4] (setting [8]) it was 11%; in assay [4] (at 50.0 µM), 65.3%. Besides, the growth inhibition in assay [5] (setting [7]) is 0%; in assay [5] (setting [8]), 4%; in assay [5] (at 50.0 µM), 67.5%; in assay [6] (setting [7]) it was 3%; in assay [6] (setting [8]), -8%; in assay [6] (at 50.0 µM) it was 77.8% (active).

For the origin of these results see PubChem BioAssay (NCI).
